Each structure is given as a SMILES string. In all, about 310,000 compounds went through this assay and about 2,200 (0.71%) showed an effect of 50% or more. The effect is printed as a negative number. For the sample, strong results were picked, then their nearest neighbours and some compounds at random.

human ether-à-go-go-related gene (hERG) potassium channel, sequence (Q12809 whole entry, looked up): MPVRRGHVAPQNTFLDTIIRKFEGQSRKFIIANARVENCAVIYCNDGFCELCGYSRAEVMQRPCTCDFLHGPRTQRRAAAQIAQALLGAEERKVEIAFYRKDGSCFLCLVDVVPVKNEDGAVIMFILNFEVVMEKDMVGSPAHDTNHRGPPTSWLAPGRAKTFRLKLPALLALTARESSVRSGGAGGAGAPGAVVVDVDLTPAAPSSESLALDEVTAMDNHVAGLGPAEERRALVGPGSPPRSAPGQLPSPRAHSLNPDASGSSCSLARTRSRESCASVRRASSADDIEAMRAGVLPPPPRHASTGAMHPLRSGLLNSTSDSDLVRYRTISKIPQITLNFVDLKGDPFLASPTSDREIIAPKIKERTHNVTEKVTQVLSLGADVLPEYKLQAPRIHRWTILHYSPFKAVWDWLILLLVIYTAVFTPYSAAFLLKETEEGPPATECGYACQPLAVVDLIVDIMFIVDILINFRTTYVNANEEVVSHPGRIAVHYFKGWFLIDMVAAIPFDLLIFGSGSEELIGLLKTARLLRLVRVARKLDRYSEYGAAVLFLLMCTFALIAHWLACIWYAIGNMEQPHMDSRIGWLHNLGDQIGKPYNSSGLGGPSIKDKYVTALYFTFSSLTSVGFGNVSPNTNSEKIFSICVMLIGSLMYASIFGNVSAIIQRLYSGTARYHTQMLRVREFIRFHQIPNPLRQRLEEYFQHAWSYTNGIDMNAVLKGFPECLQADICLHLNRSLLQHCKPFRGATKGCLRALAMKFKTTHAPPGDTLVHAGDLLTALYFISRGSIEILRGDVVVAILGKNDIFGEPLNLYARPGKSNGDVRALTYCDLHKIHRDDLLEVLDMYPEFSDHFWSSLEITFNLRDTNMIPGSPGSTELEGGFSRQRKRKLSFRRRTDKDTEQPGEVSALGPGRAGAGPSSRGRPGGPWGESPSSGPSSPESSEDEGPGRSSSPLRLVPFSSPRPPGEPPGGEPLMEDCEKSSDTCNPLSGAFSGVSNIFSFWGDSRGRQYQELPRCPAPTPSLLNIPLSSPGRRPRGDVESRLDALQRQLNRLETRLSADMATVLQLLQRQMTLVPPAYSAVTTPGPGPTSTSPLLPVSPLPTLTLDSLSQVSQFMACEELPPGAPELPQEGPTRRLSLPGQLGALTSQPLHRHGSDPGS

This assay has as its target human ether-à-go-go-related gene (hERG) potassium channel (human, UniProt Q12809). As to the kind of experiment: primary screen, population patch clamp on CHO cells stably expressing hERG; higher = less effect of the substance. The protocol: Briefly, Chinese hamster ovary (CHO) cells stably expressing the hERG channel were dislodged from tissue culture flasks and dispensed into PPC plates. […] During the recording, background leak currents were estimated by a 100 ms step to -80 mV from an initial holding potential of -70 mV and subtracted from the subsequent current measurement. The campaign was conducted in two phases using slight differences in recording protocol. In the first phase, the initial voltage pulse used a 100 ms step to -30 mV from a holding potential of -70 mV, a 2 s conditioning step to +25 mV, and a 2 s test step to -30 mV. During the second phase of the screen, the potential during the conditioning step was raised to +45 mV. In both phases of the campaign, a secondary voltage pulse was applied using the same parameters as the second phase initial pulse. The initial and secondary pulses were applied in the absence of compound, and upon application of 1 μM and 10 μM test concentrations. Small molecule effects on hERG current density were quantified by […].
Turning to `CCN1CCN(c2ccc(S(=O)(=O)N3CCCCC3)cc2NC(=O)/C=C/c2ccc(OC(F)F)cc2)CC1`, the “hERG current change (%, negative = inhibition) at 1uM” value amounted to -1.19%.

As to `Cc1cccn2c(=O)c3cc(S(=O)(=O)c4ccccc4)c(=N)n(Cc4cccnc4)c3nc12`, the “hERG current change (%, negative = inhibition) at 1uM” value came to -3.7%.

In the case of `O=C(c1ccc2c(=O)n(CC3CCCO3)c(=S)[nH]c2c1)N1CCN(c2ccccc2)CC1` (centres unmarked), the “hERG current change (%, negative = inhibition) at 1uM” value was found to be 3.81%.

On to `O=C(CCC(F)(F)F)N1CCCC(CO)(CCc2ccccc2)C1` (centres unmarked), for which the “hERG current change (%, negative = inhibition) at 1uM” value is -3.42%.

For `Cc1ccccc1OCCC(=O)OCC(=O)c1c(N)n(CC(C)C)c(=O)n(C)c1=O`, the “hERG current change (%, negative = inhibition) at 1uM” value is on record as -63.8%.

As for `CCOC(=O)CC1C(=O)NCCN1c1nc2c(C)cccn2c(=O)c1/C=C1\SC(=S)N(C(C)CC)C1=O` (centres unmarked), the “hERG current change (%, negative = inhibition) at 1uM” value came to 9.18%.

As for `COc1ccc(CN2CCCC(C(=O)c3ccc(Cl)cc3)C2)c(O)c1` (centres unmarked), the “hERG current change (%, negative = inhibition) at 1uM” value stood at -21.3%.

On to `Cl.O=C(CN1C2=NCCCN2c2ccccc21)c1ccc(Cl)cc1Cl`, for which the “hERG current change (%, negative = inhibition) at 1uM” value is given as -82.1%.

For the molecule `CCNc1nc(N2CCCC2)nc(N2CCCC2)n1`, the “hERG current change (%, negative = inhibition) at 1uM” value was 0.687%.

As for `COc1ccc(Cn2c(=N)c(C(=O)NC3CCCCC3)cc3c(=O)n4ccccc4nc32)cc1`, the “hERG current change (%, negative = inhibition) at 1uM” value was found to be -5.89%.

As for `COc1ccc(N2C(=O)CCC(C(=O)N3CCN(c4ccccn4)CC3)C2c2ccc(F)cc2)cc1` (centres unmarked), the “hERG current change (%, negative = inhibition) at 1uM” value is -21.3%.

Consider `COc1ccc(C(=O)Oc2ccc(F)cc2C(=O)/C=C/c2ccc(OC)c(OC)c2)cc1`, for which the “hERG current change (%, negative = inhibition) at 1uM” value is recorded as 0.79%.

As for `CN(C)CCN(C(=O)C1=COCCO1)c1nc2ccc(F)cc2s1.Cl`, the “hERG current change (%, negative = inhibition) at 1uM” value is on record as -57.7%.

Consider `O=C(O)CN1C(=O)/C(=C/c2ccsc2)SC1=S`, for which the “hERG current change (%, negative = inhibition) at 1uM” value is recorded as 12%.

On to `Cc1c(CCC(=O)N2CCC[C@H]2C(=O)O)c(=O)oc2c(C)c3oc4c(c3cc12)CCCC4`, for which the “hERG current change (%, negative = inhibition) at 1uM” value amounted to 21.1%.

Take `Cc1ccc2c(Cl)c(C(=O)NC3CC3)sc2c1`: the “hERG current change (%, negative = inhibition) at 1uM” value was determined as 9.87%.

With `O=C(Oc1ccc2c(c1)CCC2)N1CCOCC1`, the “hERG current change (%, negative = inhibition) at 1uM” value is recorded as 11.3%.

In the case of `CN(C)CCCOC(=O)c1ccc(Br)cc1`, the “hERG current change (%, negative = inhibition) at 1uM” value is -6.15%.

For the molecule `CCCCCn1c(=NC(=O)c2ccco2)c(C(=O)OCC)cc2c(=O)n3ccccc3nc21`, the “hERG current change (%, negative = inhibition) at 1uM” value worked out at -30.9%.

As to `Oc1c(Cl)cc(Cl)cc1C=Nc1ccc(N2CCOCC2)cc1`, the “hERG current change (%, negative = inhibition) at 1uM” value worked out at 9.19%.

With `FC(F)(F)c1ccccc1NC(=S)N1CCN(c2ncccn2)CC1`, the “hERG current change (%, negative = inhibition) at 1uM” value is reported as 11.5%.

Take `COc1ccc(OC)c(C2C(C#N)=C(N)Oc3c2c(C)nn3-c2cccc(Cl)c2)c1` (centres unmarked): the “hERG current change (%, negative = inhibition) at 1uM” value is recorded as 7.28%.

As to `O=C(NC1CCCCC1)NC1CCN(S(=O)(=O)c2ccc3c(c2)OCCO3)CC1`, the “hERG current change (%, negative = inhibition) at 1uM” value is reported as 9.08%.

In the case of `COc1c2c(cc3oc(=O)c4c5ccc(O)cc5oc4c13)OC(C)(C)CC2`, the “hERG current change (%, negative = inhibition) at 1uM” value is 17.1%.

For `CCOc1ccccc1OCC(=O)O`, the “hERG current change (%, negative = inhibition) at 1uM” value stood at 12.1%.

For `CC1CC(C)CN(CCCNC(=O)Cn2cccc2C(=O)c2ccccc2)C1` (centres unmarked), the “hERG current change (%, negative = inhibition) at 1uM” value is listed as -25%.

For the molecule `CCCN1CCC(N(CCc2ccccc2)Cc2ccccc2)CC1`, the “hERG current change (%, negative = inhibition) at 1uM” value is listed as -73.2%.

In the case of `O=C(CN1CCN(Cc2ccccc2)CC1)Nc1ccc(Br)cc1`, the “hERG current change (%, negative = inhibition) at 1uM” value was -48.3%.

On to `COc1cccc(NC(=O)Nc2nnc(-c3ccccc3SCc3ccccc3)s2)c1`, for which the “hERG current change (%, negative = inhibition) at 1uM” value is recorded as 2.04%.

In the case of `O=C(C1CCCN(S(=O)(=O)c2cccc3cccnc23)C1)N1CCN(c2ccccc2F)CC1` (centres unmarked), the “hERG current change (%, negative = inhibition) at 1uM” value was found to be -27.5%.

As for `CCOC(=O)c1cnc2ccc(OC)cc2c1NCCc1ccc(OC)c(OC)c1`, the “hERG current change (%, negative = inhibition) at 1uM” value was -69.5%.

For the molecule `CN(C)C/C=C(/c1ccc(Br)cc1)c1cccnc1.Cl`, the “hERG current change (%, negative = inhibition) at 1uM” value is -60.8%.

In the case of `O=C(CC1NCCc2ccccc21)Nc1ccccc1` (centres unmarked), the “hERG current change (%, negative = inhibition) at 1uM” value is listed as 4.29%.

In the case of `CC(C)Sc1nnc(-c2ccc(S(=O)(=O)N3CCOCC3)cc2)n1C`, the “hERG current change (%, negative = inhibition) at 1uM” value is reported as 7.81%.

Regarding `COc1ccc(-c2csc(N(CCCN(C)C)C(=O)c3ccc(C)cc3)n2)cc1.Cl`, the “hERG current change (%, negative = inhibition) at 1uM” value is -17.2%.

With `COc1ccc(CN2CCN(Cc3ccon3)CC2CCO)c(C)c1C` (centres unmarked), the “hERG current change (%, negative = inhibition) at 1uM” value is listed as 2.93%.

Turning to `O=[N+]([O-])c1ccc(N2CCN(c3ccc(F)cc3)CC2)cc1`, the “hERG current change (%, negative = inhibition) at 1uM” value is given as 5.71%.

In the case of `CN(C)c1ccc(NC(=O)CN2CCC(C(=O)c3ccc(F)cc3)CC2)cc1`, the “hERG current change (%, negative = inhibition) at 1uM” value came to -4.93%.

As for `c1csc(Cn2nnnc2CN2CCN(c3nc4ccccc4s3)CC2)c1`, the “hERG current change (%, negative = inhibition) at 1uM” value came out at -7.1%.

With `Cc1cccn2c(=O)c3cc(S(=O)(=O)c4ccc(Br)cc4)c(=N)n(C4CCCC4)c3nc12`, the “hERG current change (%, negative = inhibition) at 1uM” value is 14.5%.

With `OCCC1CN(C/C(Cl)=C/c2ccccc2)CCN1C1CCCC1` (centres unmarked), the “hERG current change (%, negative = inhibition) at 1uM” value stood at -43.4%.

Regarding `CC(CNC(=O)c1ccc(C#N)cc1)NC(=O)c1ccc(C#N)cc1` (centres unmarked), the “hERG current change (%, negative = inhibition) at 1uM” value is reported as -81.9%.

Consider `Cc1oc(-c2ccc(Cl)cc2)nc1CN1CCCC(C(=O)NCc2ccccn2)C1` (centres unmarked), for which the “hERG current change (%, negative = inhibition) at 1uM” value is listed as -44.2%.

For `CC(C(O)c1ccc(O)cc1)N1CCC(Cc2ccccc2)CC1.O.O=C(O)C(O)C(O)C(=O)O` (centres unmarked), the “hERG current change (%, negative = inhibition) at 1uM” value was found to be -37.8%.

Consider `Cn1cccc1C(=O)NCC(c1ccc(F)cc1)N1CCOCC1` (centres unmarked), for which the “hERG current change (%, negative = inhibition) at 1uM” value is listed as 5.02%.

`N#CCC(=O)Nc1nc(-c2ccc3c(c2)OCCO3)cs1`: the “hERG current change (%, negative = inhibition) at 1uM” value came out at 8.5%.

For the molecule `CC(C)CCN(C(=O)Nc1ccc(Cl)cc1)C1CCN(C(C)C)CC1`, the “hERG current change (%, negative = inhibition) at 1uM” value was -57.6%.

`Cc1ccccc1C(=O)Nc1ccnn1C1CCN(Cc2cccnc2)CC1`: the “hERG current change (%, negative = inhibition) at 1uM” value is reported as -48.9%.

For the molecule `Cc1[nH]c(=O)[nH]c(=O)c1S(=O)(=O)N1CCC(C(=O)NC(C)c2ccccc2)CC1` (centres unmarked), the “hERG current change (%, negative = inhibition) at 1uM” value is 7.35%.

`Cc1ccccc1CN1C2=NCCCN2c2ccccc21.Cl`: the “hERG current change (%, negative = inhibition) at 1uM” value was found to be -27.3%.

Turning to `CCOC(=O)C1CCCN(C(=O)CC(c2ccccc2)c2ccccc2)C1` (centres unmarked), the “hERG current change (%, negative = inhibition) at 1uM” value amounted to -2.54%.

As for `COc1ccc(-c2csc(N3C(=O)C4C5c6ccccc6C(c6ccccc65)C4C3=O)n2)cc1` (centres unmarked), the “hERG current change (%, negative = inhibition) at 1uM” value was 11.9%.

`CCOC(=O)c1ccc(NC(=S)N(CCCN(CC)CC)Cc2ccco2)cc1`: the “hERG current change (%, negative = inhibition) at 1uM” value was -57.9%.

Consider `CC(C1CC1)N(C(=O)NC1CCS(=O)(=O)C1)c1ccccc1` (centres unmarked), for which the “hERG current change (%, negative = inhibition) at 1uM” value came out at 6.55%.

For `CS(=O)(=O)NCc1nnc(SCc2c(F)cccc2Cl)o1`, the “hERG current change (%, negative = inhibition) at 1uM” value was -1.52%.

Regarding `O=C1NC(=O)C(CCc2ccncc2)(CCc2ccncc2)C(=O)N1CCc1ccccc1`, the “hERG current change (%, negative = inhibition) at 1uM” value is -23.1%.

Take `O=[N+]([O-])c1ccccc1S(=O)(=O)N(CC(O)CN1CCCCC1)c1ccccc1` (centres unmarked): the “hERG current change (%, negative = inhibition) at 1uM” value came out at 2.79%.

Turning to `CCOC(=O)C1(CCOc2ccccc2)CCN(Cc2cnc(C)s2)CC1`, the “hERG current change (%, negative = inhibition) at 1uM” value was -18.8%.

For the molecule `Cc1ccc2nc3c(cc(C(=O)NCCc4ccccc4)c(=N)n3CC3CCCO3)c(=O)n2c1` (centres unmarked), the “hERG current change (%, negative = inhibition) at 1uM” value is reported as -84%.

(Values after paper PMC4336329 (PLoS ONE, 2015).)
